In PubChem BioAssay (NCATS):
Where “and” joins values, the source holds several entries; their conditions need not be identical. Identical values can stand only once. Records with an inconclusive call do not appear. A structure can be active in one record and inactive in another. Calls of active or inactive are those of the source. Calls come from the whole dose curve; as a rule, active = well fitted activation curve with a large enough effect; inconclusive = small, poorly fitted or top-dose-only effect; inactive = no such curve, though single readings can be large or run the other way.
Potency is the fitted concentration of half-maximal effect.

Each molecule was assayed against Cellular tumor antigen p53 (Homo sapiens) (UniProt P04637) (assay: Primary qHTS for small molecule compounds that upregulate eGFP-tagged delta133p53alpha (in N-terminal) cells. (AID 2060322; note: nearly all actives have a fitted effect of over 75% in size;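 for activation: cells pre-induced with doxycycline then dosed without doxycycline; series mostly up to about 56 µM; 0% = DMSO vehicle and 100% = reference activator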)). Settings: NCI-H358 eGFP-delta133p53alpha fluorescence, 24 h; activation: stronger effect = higher value.
Chain of Cellular tumor antigen p53 (Homo sapiens) (P04637 whole entry, looked up): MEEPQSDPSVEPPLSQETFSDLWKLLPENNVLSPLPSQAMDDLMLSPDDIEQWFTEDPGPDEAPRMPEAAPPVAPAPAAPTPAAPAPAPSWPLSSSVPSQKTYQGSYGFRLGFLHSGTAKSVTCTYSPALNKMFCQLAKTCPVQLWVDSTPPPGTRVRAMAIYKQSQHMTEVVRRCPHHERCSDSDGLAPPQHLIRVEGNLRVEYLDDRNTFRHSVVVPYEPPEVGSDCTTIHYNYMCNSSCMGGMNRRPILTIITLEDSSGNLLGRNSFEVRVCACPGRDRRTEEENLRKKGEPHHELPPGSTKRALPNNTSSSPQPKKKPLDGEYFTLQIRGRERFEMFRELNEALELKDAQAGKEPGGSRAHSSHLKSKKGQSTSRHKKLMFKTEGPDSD
Text: Assay Development and Screening Technology
National Center for Advancing Translational Sciences (NCATS),
National Institute of Health (NIH), Rockville, Maryland
Cellular senescence (CS) is one of the hallmarks of aging and age-related diseases. Senescent cells are characterized by an irreversible growth arrest, an increase in senescence-associated beta-galactosidase (SA-beta-gal) activity and p16INK4a expression, an activation of the DNA damage response pathways, and the emergence of a senescence-associated secretory phenotype (SASP).
Delta133p53alpha, a human/primate-specific p53 protein isoform, delays or inhibits the induction of CS and SASP in various types of human cells, including progeria-derived fibroblasts, primary normal astrocytes, and CD8+ T lymphocytes. Induction of delta133p53alpha with small molecule compounds may provide therapeutic opportunities for inhibition of senescence/SASP-associated pathologies in progeria syndromes, astrocyte-mediated neuroprotection in neurodegenerative diseases, and possibly prevention and treatment of a wider range of senescence- and aging-associated diseases.
Here we report the development and validation of a cell-based quantitative high throughput screening (qHTS) assay in 1,536-well format. This qHTS assay uses the NCI-H358 cell line with doxycycline-inducible expression of enhanced green fluorescent protein (eGFP)-tagged delta133p53alpha, which allows efficient and highly quantitative measurement of the protein levels.
PROTOCOL TABLE (as described by Inglese J, Shamu CE and Guy RK. 2007)
SEQUENCE No. (e.g., 1, 2, 3, etc.); […] (e.g., Cells, Incubation, Reagent, etc.); VALUE; DESCRIPTION.
1; Cells; 4uL; 800 doxycycline treated cells / well in doxycycline-free media, 1536-well black, clear-bottom low base Aurora microplates.
2; Compounds; 23 nL; Kalypsis pin tool (Wako) equipped with 1536-well pin heads, 5-azacytidine positive control.
3; Incubation; 24 hr; 37C, 5% CO2; 95% relative humidity.
4; Aspiration; 1x; BioTek EL406 washer dispenser (Agilent).
5; Fixing; 3.5% paraformaldehyde, BioTek EL406 washer dispenser (Agilent).
6; Washing; 1x PBS; BioTek EL406 washer dispenser (Agilent).
7; Nuclei staining; 1:1000 dilution of Hoechst 33342 (Thermofisher), BioTek EL406 washer dispenser (Agilent).
8; Incubation; 20 min; in the dark at room temperature.
9; Washing; 2x, 1x PBS (ThermoFisher), BioTek EL406 washer dispenser (Agilent).
10; Reagent; 10 uL; 1x PBS per well, sealed with clear adhesive tape.
NOTES (numbers refer to sequence numbers above).
1. NCI-H358 cells expressing eGFP-tagged delta133p53alpha were grown in T75 culture flasks and treated with doxycycline for 24h, at 10 ng/ml for eGFP-D133p53a cells (N-terminal cell) and 100 ng/ml for D133p53a-eGFP cells (C-terminal cells). Cells were trypsinized, counted using a Counted 3 Automated Cell Counter (Thermo Fisher), and diluted to a concentration of 200,000 cells/ml. A Multidrop Combi Reagent Dispenser (ThermoFisher) was used to dispense 800 cells/well in […] of doxycycline-free media, into 1536-well black/clear bottom low base plates (AuroraMicroplates).
2. After plating cells, 23 nl of compound library, DMSO vehicle control or positive control (5-azacytidine) were transferred by Pin Tool (Wako). The plate map layout was the same for each plate: (column 1) non-doxycycline treated cells + DMSO vehicle control; (column 2) doxycycline treated cells + DMSO vehicle control baseline; (column 3) doxycycline treated cells + positive control 57.5 uM final concentration 5-azacytidine; (column 4) doxycycline treated cells + serial dilution of 5-azacytidine, 16-point 1:2 titration spanning 1.8 nM to […] final concentration; (columns 5-48) doxycycline treated cells + titration of library compounds.
3. Cells were incubated at 37 °C, 5 % CO2, 95% RH with breathable metal lid for 24h.
4-10. […] After two washes, 10 ul of 1X PBS (Thermo Fisher) was dispensed to each well. Clear adhesive plate seals (VWR) were applied and plates stored at 4 °C.
11. […]
With `Nc1nc(Nc2ccc(S(N)(=O)=O)cc2)n(C(=S)Nc2c(F)cccc2F)n1` the Potency was 2.13 µM (active).
In the case of `Cc1cc(NC(=O)Nc2ccc3c(ccn3C)c2)sn1`, the activation is reported as 51% (inactive).
In the case of `Cn1c(=O)c(F)c(Nc2ccc(I)cc2F)c2c(=O)n(C[C@@H](O)CO)cnc21`, the activation is reported as 15.6% (inactive).
`CC1CCC2(C(=O)O)CCC3(C)C(=CCC4C5(C)CCC(O)C(C)(CO)C5CCC43C)C2C1(C)O` (stereo unspecified) was tested, and the activation was -0.893% (inactive).
For `CC(C)COC(=O)OCN1C(=O)CN(CCN2CC(=O)N(COC(=O)OCC(C)C)C(=O)C2)CC1=O`, the activation was -13.5% (inactive).
With `Cn1cnc2c(F)c(Nc3ccc(Br)cc3F)c(C(=O)NOCCO)cc21` the activation was 64.2% (inactive) and -20.5% (inactive).
In the case of `CN(C)c1ccc(C(=O)NCCCCCC(=O)NO)cc1`, the activation is reported as 10.1% (inactive).
In the case of `C(#Cc1cccc(CN2CCOCC2)c1)CCN1CCCCC1`, the activation is reported as -4.3% (inactive).
`CC1=C2CC(O)(C(C)(C)O)C(O[C@@H]3O[C@H](CO)[C@@H](O)[C@H](O)[C@H]3O)CC(C)C2CC1=O` (stereo partly specified) was tested, and the activation was -3.05% (inactive).
With `C[C@@]12CCC[C@H]1[C@@H]1CC[C@H]3C[C@@H](O)CC[C@]3(C)[C@H]1CC2` the activation was -12.6% (inactive).
`CN(C)CCOC(C)(c1ccccc1)c1ccccn1` (stereo unspecified) was tested, and the activation was -7.21% (inactive).
`COc1ccc(N2CCOCC2)c2sc(NC(=O)N3CCC(C)(O)CC3)nc12` was tested, and the activation was -5.25% (inactive).
For `CC(C)(O)C1CCC2(C)C3C(O)C4C(C13)C42CO` (stereo unspecified), the activation was 3.57% (inactive).
For `C=CCc1ccc(O[C@@H]2O[C@H](CO[C@@H]3O[C@H](CO)[C@@H](O)[C@H](O)[C@H]3O)[C@@H](O)[C@H](O)[C@H]2O)c(O)c1`, the activation was -5.34% (inactive).
With `C[C@]1(OC(=O)/C=C/c2ccccc2)C[C@@H](O)[C@]2(O)C=CO[C@@H](O[C@@H]3O[C@H](CO)[C@@H](O)[C@H](O)[C@H]3O)[C@@H]21` the activation was -8.93% (inactive).
`C=C1CC[C@@]2(OC1)O[C@H]1CC3[C@@H]4CC=C5C[C@@H](O)C[C@@H](O[C@@H]6OC[C@H](O)[C@H](O)[C@H]6O[C@@H]6O[C@@H](C)[C@H](O)[C@@H](O)[C@H]6O)[C@]5(C)C4CC[C@]3(C)[C@H]1[C@@H]2C` (stereo partly specified) was tested, and the activation was -26% (inactive).
In the case of `N/C(=N\N=C\c1ccc(Cl)cc1)N/N=C/c1ccc(Cl)cc1`, the activation is reported as 0% (inactive).
In the case of `Cc1cc2c(cc1Cl)N(C(=O)Nc1ccc(Oc3cccnc3C)nc1)CC2`, the activation is reported as -71.3% (inactive).
`CCNCc1nc2c(N)nc3ccccc3c2n1CC(C)(C)O` was tested, and the activation was -0.477% (inactive).
For `CC(=O)O[C@H]1C[C@@H]2[C@]3(CC[C@]4(C)[C@@H](C5(C)CCC(C(C)(C)O)O5)[C@@H](O)C[C@@]24C)C[C@@]32CC[C@H](O[C@@H]3OC[C@@H](O)[C@H](O)[C@H]3O)C(C)(C)[C@H]12` (stereo partly specified), the activation was -4.46% (inactive).
In the case of `OC1(CN2CCC(COc3noc4cccc(O[C@@H]5CCOC5)c34)CC2)CCOCC1`, the activation is reported as 3.82% (inactive).
For `CC(CCc1ccc(O)cc1)O[C@@H]1O[C@H](CO[C@@H]2OC(CO)[C@H](O)[C@H]2O)[C@@H](O)[C@H](O)[C@H]1O` (stereo partly specified), the activation was -13.7% (inactive).
In the case of `COc1c(C)c2c(c(O)c1C/C=C(\C)CCC(=O)O)C(=O)OC2`, the activation is reported as 7.34% (inactive).
With `Cc1nnc(-c2ccc3occ(-c4ccc(S(C)=O)cc4)c3c2)o1` (stereo unspecified) the activation was -20.5% (inactive).
In the case of `COc1ccc(NS(=O)(=O)c2ccc(N)cc2)nn1`, the activation is reported as 6.69% (inactive).
`NCC(=O)O` was tested, and the activation was 13% (inactive).
With `C=C1CCC2C(C)(C)C(O)CCC2(C)C1CCC(C)CCOC(C)=O` (stereo unspecified) the activation was 5.36% (inactive).
`CC(C)(C)COc1ccc(-n2cc(C(=O)O)cn2)cc1C#N` was tested, and the activation was -16.6% (inactive).
`CN1C(=O)c2sccc2N(C)c2nc(Nc3ccc(S(N)(=O)=O)cc3)ncc21` was tested, and the activation was -6.75% (inactive).
In the case of `COc1cc(C2c3cc(O)c(OC)cc3CC(CO)C2CO)ccc1O` (stereo unspecified), the activation is reported as 8.93% (inactive).
`O=C(O)Cn1nnc(-c2cc(N3CCC(Oc4cc(F)ccc4Br)CC3)no2)n1` was tested, and the activation was 22.3% (inactive) and 6.21% (inactive).
For `CC(C)COCC(CN(Cc1ccccc1)c1ccccc1)N1CCCC1` (stereo unspecified), the activation was -16.2% (inactive) and the Potency was 34.7 µM (active).
For `C=CC[C@H](N)C(=O)O`, the activation was -35.4% (inactive).
With `Cc1ccc(C)c(S(=O)(=O)n2cnc3ccccc32)c1` the activation was 1% (inactive).
In the case of `O=S(=O)(NCCNCC=Cc1ccc(Br)cc1)c1cccc2cnccc12`, the activation is reported as -19.7% (inactive).
In the case of `CC1(C)CC2C(O)C3=C(CC(C)(O)C2C1)C(=O)OC3` (stereo unspecified), the activation is reported as -6.87% (inactive).
In the case of `CCCC(C(=O)OCCN(CC)CC)(c1ccccc1)c1ccccc1`, the activation is reported as -51.2% (inactive) and the Potency is reported as 34.7 µM (active).
With `COCC(=O)O[C@]1(CCN(C)CCCc2nc3ccccc3[nH]2)CCc2cc(F)ccc2[C@@H]1C(C)C` the Potency was 21.9 µM (active) and the activation was 29.4% (inactive).
